A selection: hits, their analogues and other compounds. The true share with any hit is near 3.5%.
MITF inh: MITF inhibitors, primary screen, biochemical, AlphaScreen, human. AlphaScreen MITF homodimerization, bead proximity signal. inhibition, % at 2.6 µM. actives 0.91% (n = 650,000). AID 1259374, 2018; in the data active = inhibition above about 50%;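 note: 0% = vehicle wells with protein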
GPR151 activ: activators of human GPR151, primary screen, cell-based, PathHunter beta-arrestin, luminescence. G-protein coupled receptor 151 (Homo sapiens), Q8TDV0. PathHunter beta-arrestin GPR151 cells. activation, % at 11.2 µM. actives 1% (n = 650,000). AID 1508602, 2020; in the data active = activation above about 4.9%;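 note: 0% = median of compound wells and 100% = cells with positive control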
Target sequence (Q8TDV0 whole entry, looked up): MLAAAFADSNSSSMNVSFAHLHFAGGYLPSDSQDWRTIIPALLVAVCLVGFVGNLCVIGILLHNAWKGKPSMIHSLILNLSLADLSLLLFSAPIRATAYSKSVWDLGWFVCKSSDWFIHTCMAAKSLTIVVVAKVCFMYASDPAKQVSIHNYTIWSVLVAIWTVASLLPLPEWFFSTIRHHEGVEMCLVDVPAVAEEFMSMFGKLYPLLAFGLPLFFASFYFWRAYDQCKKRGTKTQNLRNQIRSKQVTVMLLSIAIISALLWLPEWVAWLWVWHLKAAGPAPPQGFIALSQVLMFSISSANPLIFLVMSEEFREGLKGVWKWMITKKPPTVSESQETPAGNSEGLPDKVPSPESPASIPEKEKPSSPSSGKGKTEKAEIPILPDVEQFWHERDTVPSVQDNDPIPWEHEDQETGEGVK
TEAD-YAP inh: TEAD-YAP interaction inhibition, primary screen, TEAD-YAP interaction inhibitor project, luminescence, HEK-TIYL cells | inhibition, % at 9.12 µM | actives 1.4% (n = 640,000) | TEAD-Gal4/YAP UAS-luciferase luminescence | AID 1259422, 2018; in the data active = inhibition above about 32%;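 note: 0% = median of test compound wells and 100% = reference inhibitor wells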
FBW7 act: FBW7 E3 ligase activators, primary screen, biochemical, AlphaScreen, human. AID 1259310, 2017. actives 0.13% (n = 650,000). AlphaScreen FBW7–phospho-cyclin E peptide binding, activator screen. F-box/WD repeat-containing protein 7 (Homo sapiens), Q969H0. normalized activity (activation), % at 26.1 µM; in the data active = normalized activity above about 1.9%;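 note: purified mutant Fbw7 with reduced substrate affinity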
* hit, by the source's call.

SMILES	MITF inh	GPR151 activ	TEAD-YAP inh	FBW7 act
CCOc1ccccc1OCC(=O)N/N=C(\CCC(=O)O)c1ccccc1	-5.1	0.3	59.4*	-0.1
CC1=C(C(=O)OCc2ccc3c(c2)OCO3)C(c2cc3c(cc2Br)OCO3)NC(=O)N1 (stereo not drawn)	-8.6	1.0	1.4	0.0
c1nc(NCCN2CCOCC2)c2c3c(sc2n1)CCCC3	-3.6	0.9	-5.9	-0.2
COc1ccc(C(C)(C)C)cc1NC(=O)COC(=O)c1ccc(S(=O)(=O)N(C)C)cc1	-6.1	-1.7	-4.8	-0.1
CCCC(=O)Nc1ccccc1-c1nc2cc3ccccc3cc2[nH]c1=O	-0.6	0.6	55.0*	-0.1
COc1ccc(CCNc2cc(N3CCN(C)CC3)ccc2[N+](=O)[O-])cc1OC	-0.8	1.3	48.0*	-0.1
NC(=O)c1ccc(N=Cc2cc(Br)ccc2O)cc1	-5.5	2.3	-3.0	-0.1
COc1ccc(CCNc2nc(Nc3ccc4ncccc4c3)ncc2C)cc1	19.9	-0.6	33.4*	0.1
COc1ccccc1C1CC(=O)Nc2cc3c(cc21)OCO3 (stereo not drawn)	10.9	-0.6	52.8*	0.0
O=C(O)c1cccc2c1NC(c1cccc(Br)c1)C1CC=CC21 (stereo not drawn)	23.7	1.2	8.2	0.0
Fc1ccc(C(CCCN2CCN3CCCC3C2)c2ccc(F)cc2)cc1 (stereo not drawn)	-3.9	1.3	-1.0	-0.1
Cc1cccc(CN2CCC(N3CCC(C(=O)N4CCSCC4)CC3)CC2)n1	8.8	0.6	-2.3	0.3
CC(=O)C1=C(c2ccc([N+](=O)[O-])cc2)N(C(C)=O)n2cnnc2S1	-6.3	0.8	32.1*	-0.1
COc1ccccc1N1CCN(c2nc(NCCO)c3cnn(C)c3n2)CC1	4.9	0.1	36.5*	-0.1
Cc1ccc(/C=N/NC(=O)c2ccncc2)c(O)c1	56.5*	-0.8	19.7	0.0
COc1ccccc1C1=N/C(=C\c2c(F)cccc2Cl)C(=O)O1	1.1	-0.1	-3.9	-0.1
c1cn(-c2ccc(Nc3nccc(-c4cncc(N5CCOCC5)c4)n3)cc2)cn1	16.2	-0.6	78.1*	-0.2
COc1ccc(N=Cc2sc3ccccc3c2O)cc1	-9.0	-10.4	85.3*	0.0
COc1ccc(Nc2nsc(C(=O)c3ccc(F)cc3)c2N)cc1	-3.8	-1.1	44.2*	-0.2
CNS(=O)(=O)c1ccc(NC(=O)/C=C/c2ccco2)cc1	-3.3	-0.4	-9.4	-0.1
CCn1c(C)cc(/C=C/c2oc3ccccc3[n+]2CC)c1C	19.5	-2.5	-5.5	0.1
COc1ccccc1C(=O)NN1CCOCC1	6.2	0.9	-1.4	0.0
CC[n+]1c(/C=C/c2ccc(N(C)C)cc2)sc2cc(C)ccc21	23.3	-1.0	88.5*	-0.3
CN(C)c1ccc(C(CNC(=O)Cc2ccc(F)cc2)N2CCN(c3ccccc3)CC2)cc1 (stereo not drawn)	71.7*	0.8	-0.5	-0.1
O=C(NC1CC1)c1ccc(-c2nc(Nc3ccc(Oc4ccccc4)cc3)c3ncn(CCN4CCCC4=O)c3n2)cc1	5.9	1.6	-0.7	-0.1
SMILES	MITF inh	GPR151 activ	TEAD-YAP inh	FBW7 act
N#CC1=C(N)Oc2ccc3ccccc3c2C1c1cccnc1 (stereo not drawn)	-3.4	0.7	57.3*	-0.1
CCCCOc1ccccc1/C=C1/C(=O)ON=C1c1ccccc1	68.5*	1.3	-8.6	0.1
COc1ccc(-c2nnc(NC(=O)c3ccccc3Cl)s2)cc1	-5.7	-1.2	1.3	-0.1
O=C1NC(=S)N/C1=C/c1cc([N+](=O)[O-])cc([N+](=O)[O-])c1O	9.2	-0.2	2.1	0.0
Oc1oc(-c2ccccc2Br)nc1C=Nc1ccc(Br)cc1	-2.6	1.3	-1.4	0.0
COc1ccc(S(=O)(=O)N2CCN(C(=O)CCCl)CC2)cc1	12.4	-0.8	-3.2	0.1
CN1CCN(C(=O)c2ccc(-c3nc(NC4CC4)c4ncn(-c5ccsc5)c4n3)cc2)CC1	1.9	0.2	49.3*	0.1
CCCCCNC(=O)C(=O)NCC1CCCN1S(=O)(=O)c1ccc(C)cc1 (stereo not drawn)	-3.4	0.8	49.1*	0.1
Cc1cccc(-n2ncc3c(N4CCCC4)ncnc32)c1	-0.2	0.2	51.7*	-0.1
COc1cccc(C2C(C#N)=C(N)OC3=C2C(=O)CC(c2ccccc2)C3)c1OC (stereo not drawn)	26.1	0.1	6.4	0.6
Oc1c(C(Nc2cccc(C(F)(F)F)c2)c2cccnc2)ccc2cccnc12 (stereo not drawn)	65.0*	1.0	14.8	-2.0
COc1cc(C2CC(c3c(O)ccc4ccccc34)=NN2)ccc1O (stereo not drawn)	-0.8	-6.3	60.6*	-0.2
